The subject of experiment [1] is Wnt5a (protein binding on small-molecule microarray). Kind of experiment: Wnt5a binders on small-molecule microarray, primary screen, biophysical, 635/667 nm fluorescence (AID 1142).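 Further: fluorescence read at 667 nm with signal to noise per printed feature.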 Particulars: 635 nm fluorescence, higher = more signal.
The nature of experiment [2]: cell viability in Huh7 cells, primary screen, cytotoxicity control for HCV replication inhibitor project, CellTiter-Glo luminescence, basal, 48 h (AID 1143).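 Further: Huh7 hepatoma cells carrying a hepatitis C replication reporter with no stimulus; test concentration not given here.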 As to conditions: Huh7 HCV replicon, higher = more signal, called active from +8 up or from −8 down. On the technique in general: In ATP-based viability assays light output follows the ATP content of the culture.
The nature of experiment [3]: P. aeruginosa biofilm formation inhibitors, primary screen, PAO1 strain, BacTiter-Glo luminescence, LB-PBS (AID 1144). As to conditions: 12 h, higher = more signal.
Experiment [4] is described as follows: CREB reporter modulators without forskolin, primary screen, cell-based, PC12, CRE-LacZ reporter, unstimulated (AID 1145). As to conditions: no forskolin, luminescence, 4.5 h, higher = more signal, called active from +8 up or from −8 down.
The nature of experiment [5]: CREB reporter modulators under forskolin, primary screen, cell-based, PC12, CRE-LacZ reporter, forskolin-stimulated (AID 1146).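 Further: PC12 cells with 6xCRE LacZ reporter stimulated by forskolin 10 µM; beta-galactosidase reporter signal reflecting CREB driven transcription.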 As to conditions: luminescence, 4.5 h, higher = more signal, called active from +8 up or from −8 down.
The target in experiment [6] is Streptavidin (Streptomyces avidinii) (UniProt P22629). Nature of the experiment: streptavidin binders on small-molecule microarray, primary screen, artefact control for SMM compound annotation, biophysical, 635/667 nm fluorescence (AID 1147).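 Further: signal reflects streptavidin binding to arrayed compounds as a control protein.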 Particulars: streptavidin binding, higher = more signal.
The nature of experiment [7]: small-molecule binders of probe aInhba, primary screen, biochemical, small-molecule microarray, 635/667 nm fluorescence (AID 1148).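 Further: score merges 667nm spot fluorescence with signal-to-noise for antibody binding to printed compounds.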 As to conditions: higher = more signal.
Experiment [8] deals with Torsin-1A (Homo sapiens) (UniProt O14656). Kind of experiment: torsin A binders from cell lysate, primary screen, small-molecule microarray, wild-type, 635/667 nm (AID 1149). Particulars: COS7 hTOR1A-WT lysate, 635 nm fluorescence, higher = more signal.
The target is the same in experiment [9]. Nature of the experiment: small-molecule binders of mutant TOR1A in lysate, primary screen, cell lysate, small-molecule microarray, COS7 lysate, 635/667 nm fluorescence (AID 1150).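 Further: score pools 667 nm emission and signal to noise measuring lysate protein binding.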 Particulars: COS7 hTOR1A mutant lysate, 635 nm fluorescence, higher = more signal.
Experiment [10] has as its system Sonic hedgehog protein (Shh). Kind of experiment: small-molecule binders of Shh protein, primary screen, biochemical, small-molecule microarray, 635/667 nm fluorescence (AID 1151).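 Further: Shh protein binding to compounds spotted on small-molecule microarray slides; score combines spot fluorescence intensity with signal-to-noise across triplicate slides.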 Particulars: small-molecule microarray binding, 635 nm fluorescence; higher = more signal.
Experiment [11] is described as follows: E. coli DRC41 culture turbidity changes, primary screen, E. coli filamentation inducer project, strain DRC41, OD650, 48 h (AID 1152).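 Further: E. coli MC1000 strain DRC41 lacking acrAB efflux pump and sulA.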 Particulars: E. coli DRC41 (acrAB sulA), higher = more signal, called active from +8 up or from −8 down.
A short description of experiment [12]: small-molecule binders of probe aLefty1, primary screen, biochemical, small-molecule microarray, 635/667 nm fluorescence (AID 1153).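 Further: score merges spot fluorescence with signal-to-noise ratio from the scanned slide images.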 As to conditions: higher = more signal.
A short description of experiment [13]: PSAC antagonists in infected red cells, primary screen, cell-based, P. falciparum Indochina, OD700, 1 h (AID 1154). Particulars: P. falciparum Indochina infected RBC osmotic lysis, higher = more signal, called active from +8 up or from −8 down.
Experiment [14] can be described thus: PSAC antagonists in infected red cells, primary screen, cell-based, P. falciparum Indochina, OD700, 2 h (AID 1155).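 Further: lysis reports solute entry through the parasite surface anion channel PSAC; channel blockers reduce lysis of infected cells.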 As to conditions: P. falciparum Indochina infected erythrocytes, osmotic lysis OD700; higher = more signal, called active from +8 up or from −8 down.
The nature of experiment [15]: osmotic lysis modulators in infected erythrocytes, primary screen, PSAC antagonist project, cell-based, P. falciparum Indochina, OD700, 3 h (AID 1156). Particulars: higher = more signal, called active from +8 up or from −8 down.
Experiment [16] is described as follows: PSAC antagonists in infected red cells, primary screen, cell-based, P. falciparum Indochina, OD700, 18 h (AID 1157). Particulars: P. falciparum Indochina infected erythrocytes, osmotic lysis OD700, 18 h; higher = more signal, called active from +8 up or from −8 down.
The nature of experiment [17]: modulators of S6 phosphorylation in cells, primary screen, cell-based, A549, cytoblot, luminescence, serum-stimulated (AID 1158).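 Further: serum-stimulated A549 lung adenocarcinoma cells; signal is phosphorylated S6 detected by cytoblot immunostaining with HRP secondary.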 As to conditions: A549 phospho-S6 cytoblot, 5 h, higher = more signal.
Experiment [18] addresses NADPH oxidase 2 (Homo sapiens) (UniProt P04839). Kind of experiment: NOX2-dependent H2O2 signal modulators, primary screen, NOX inhibitor project, cell-based, HEK293-NOX2, PMA-stimulated, Amplex Red fluorescence (AID 1159). Further: test concentration not given here. As to conditions: 45 min, higher = more signal, called active from +8 up or from −8 down.
The target of experiment [19] is NADPH oxidase 4 (Homo sapiens) (UniProt Q9NPH5). Kind of experiment: NOX4-dependent H2O2 signal modulators, primary screen, NOX inhibitor project, cell-based, HEK293-NOX4, tetracycline-induced, Amplex Red fluorescence (AID 1160). Particulars: 45 min, higher = more signal, called active from +8 up or from −8 down.
Experiment [20] has as its target NADPH oxidase 5 (Homo sapiens) (UniProt Q96PH1). Kind of experiment: NOX5-dependent H2O2 signal modulators, primary screen, NOX inhibitor project, cell-based, HEK293-NOX5, Amplex Red fluorescence (AID 1161). Particulars: HEK293-NOX5, ionomycin, 45 min, higher = more signal.

The structures appear in SMILES notation. Active and inactive are the calls of the source. Unless noted, how the calls were made is not given here.

Chain of NADPH oxidase 4 (Homo sapiens) (Q9NPH5 whole entry, looked up): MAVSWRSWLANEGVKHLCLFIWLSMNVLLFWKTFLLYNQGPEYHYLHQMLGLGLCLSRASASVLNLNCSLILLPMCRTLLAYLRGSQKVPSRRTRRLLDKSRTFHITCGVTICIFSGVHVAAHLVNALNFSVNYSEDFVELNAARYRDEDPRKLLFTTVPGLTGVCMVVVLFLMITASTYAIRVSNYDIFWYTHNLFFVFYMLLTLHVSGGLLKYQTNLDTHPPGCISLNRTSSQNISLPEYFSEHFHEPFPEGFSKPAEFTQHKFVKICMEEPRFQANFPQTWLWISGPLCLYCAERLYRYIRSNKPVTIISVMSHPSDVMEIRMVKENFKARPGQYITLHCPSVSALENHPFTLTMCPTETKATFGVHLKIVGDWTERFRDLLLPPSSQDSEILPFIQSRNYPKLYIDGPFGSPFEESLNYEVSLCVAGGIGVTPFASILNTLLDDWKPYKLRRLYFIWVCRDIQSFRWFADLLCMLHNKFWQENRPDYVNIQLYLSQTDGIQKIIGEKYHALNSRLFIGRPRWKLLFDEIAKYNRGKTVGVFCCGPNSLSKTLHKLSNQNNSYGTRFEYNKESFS
Chain of Torsin-1A (Homo sapiens) (O14656 whole entry, looked up): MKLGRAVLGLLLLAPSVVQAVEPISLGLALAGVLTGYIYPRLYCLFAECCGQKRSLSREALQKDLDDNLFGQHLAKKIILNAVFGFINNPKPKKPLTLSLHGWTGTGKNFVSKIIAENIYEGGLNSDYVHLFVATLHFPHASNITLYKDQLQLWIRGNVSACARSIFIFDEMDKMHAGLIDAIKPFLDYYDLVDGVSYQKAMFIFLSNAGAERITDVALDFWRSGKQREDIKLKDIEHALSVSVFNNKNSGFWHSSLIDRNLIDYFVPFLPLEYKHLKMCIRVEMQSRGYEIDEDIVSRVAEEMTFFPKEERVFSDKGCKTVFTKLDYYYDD
Chain of NADPH oxidase 2 (Homo sapiens) (P04839 whole entry, looked up): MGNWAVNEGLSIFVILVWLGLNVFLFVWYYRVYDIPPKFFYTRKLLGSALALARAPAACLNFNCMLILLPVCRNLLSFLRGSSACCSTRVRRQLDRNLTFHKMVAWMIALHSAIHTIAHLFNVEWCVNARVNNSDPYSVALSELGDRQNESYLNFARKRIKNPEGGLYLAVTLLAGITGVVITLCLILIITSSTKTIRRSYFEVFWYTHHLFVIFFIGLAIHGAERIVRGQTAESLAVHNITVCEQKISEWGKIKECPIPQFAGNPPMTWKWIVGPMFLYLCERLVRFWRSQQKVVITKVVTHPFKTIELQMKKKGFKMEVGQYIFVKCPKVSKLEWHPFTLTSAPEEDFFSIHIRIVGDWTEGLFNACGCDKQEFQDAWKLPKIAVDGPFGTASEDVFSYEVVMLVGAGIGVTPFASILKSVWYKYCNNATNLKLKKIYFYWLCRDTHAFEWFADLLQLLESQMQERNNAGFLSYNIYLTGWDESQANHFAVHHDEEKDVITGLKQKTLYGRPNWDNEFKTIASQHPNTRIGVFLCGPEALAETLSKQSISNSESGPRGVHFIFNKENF
Chain of Streptavidin (Streptomyces avidinii) (P22629 whole entry, looked up): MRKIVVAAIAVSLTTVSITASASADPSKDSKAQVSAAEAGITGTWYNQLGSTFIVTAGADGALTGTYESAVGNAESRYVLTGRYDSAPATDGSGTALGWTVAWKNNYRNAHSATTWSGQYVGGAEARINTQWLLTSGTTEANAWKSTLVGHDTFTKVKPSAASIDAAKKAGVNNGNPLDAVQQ
Chain of NADPH oxidase 5 (Homo sapiens) (Q96PH1 whole entry, looked up): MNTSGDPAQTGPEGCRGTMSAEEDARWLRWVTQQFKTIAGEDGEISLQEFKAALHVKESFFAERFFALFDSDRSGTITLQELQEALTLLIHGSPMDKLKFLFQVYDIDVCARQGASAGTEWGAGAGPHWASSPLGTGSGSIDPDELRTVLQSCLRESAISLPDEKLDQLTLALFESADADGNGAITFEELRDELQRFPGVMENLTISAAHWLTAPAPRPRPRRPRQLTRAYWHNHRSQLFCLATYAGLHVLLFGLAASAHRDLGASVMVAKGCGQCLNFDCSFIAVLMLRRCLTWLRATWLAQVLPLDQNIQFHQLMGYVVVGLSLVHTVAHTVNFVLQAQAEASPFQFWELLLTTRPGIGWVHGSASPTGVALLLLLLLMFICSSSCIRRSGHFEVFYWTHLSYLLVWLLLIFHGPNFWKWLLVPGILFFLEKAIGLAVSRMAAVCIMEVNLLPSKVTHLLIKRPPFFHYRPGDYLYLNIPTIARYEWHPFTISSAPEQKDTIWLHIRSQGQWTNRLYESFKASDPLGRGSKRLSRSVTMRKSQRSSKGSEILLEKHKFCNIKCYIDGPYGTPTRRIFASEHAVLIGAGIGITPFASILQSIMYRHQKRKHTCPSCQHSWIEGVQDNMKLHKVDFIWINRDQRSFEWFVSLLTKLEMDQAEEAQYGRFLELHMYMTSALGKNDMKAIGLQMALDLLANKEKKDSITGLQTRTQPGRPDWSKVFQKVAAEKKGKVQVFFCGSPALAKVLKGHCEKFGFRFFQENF

For the compound `O=C(O)[C@@H]1C[C@@H]2C(=O)N3CCC[C@H]3C(=O)N2[C@@H]1c1ccc(O)cc1`, the composite z-score was 0.357 in [1]; 0.262 in experiment [6]; 0.0586 in experiment [7]; 0.746 in [8]; 0.643 in [9]; 1.61 in experiment [10]. The same compound gave a composite z-score in [12] of 0.266. Also, the z-score was -2.79 (inactive) in [2]; 0.235 (inactive) in experiment [3]; 0.0205 (inactive) in experiment [4]; -1.18 (inactive) in experiment [5]; 2.3 (inactive) in experiment [11]; 3.69 (inactive) in experiment [13]. Besides, the z-score was -0.325 (inactive) in [14]; -3.21 (inactive) in [15]; -1.54 (inactive) in experiment [16]; 0.722 in experiment [17]; -8.21 (active) in experiment [18]; -4.92 (inactive) in experiment [19]. Also, the z-score in [20] was -5.18.

`COc1cc(NN2C(C(O)c3ccc(N(C)C)cc3)C=CC3C(=O)N(c4ccccc4)C(=O)C32)cc(OC)c1OC` (stereo not given): the composite z-score was 0.0759 in [1]; 0.535 in experiment [6]; 0.242 in [7]; -0.223 in experiment [8]; 0.419 in experiment [9]; -0.254 in experiment [10]. The compound also yielded a composite z-score in experiment [12] of 0.315. Moreover, the z-score in experiment [2] is -2.89 (inactive); in experiment [3] it was -0.414 (inactive); in [4], -0.136 (inactive); in [5], -0.259 (inactive); in experiment [11] it was -2.71 (inactive); in [13], 1.76 (inactive). Also, the z-score in [14] is -0.891 (inactive); in experiment [15] it was 0.742 (inactive); in experiment [16] it was -0.765 (inactive); in [17], 1.15; in experiment [18] it was -2.65 (inactive); in [19] it was -4.37 (inactive). The same compound yielded a z-score in experiment [20] of -4.75.

For `CCC1=C2CN(Cc3ccccc3)[C@@H](C(=O)Cc3ccccc3)C2C=CCC1` (stereo not given in full), the composite z-score in [1] was -0.245; in experiment [6] it was 0.0145; in experiment [7] it was -0.0331; in experiment [8] it was -0.645; in experiment [9], -0.124; in [10] it was 0.553. In experiment [12], this compound registered a composite z-score of -0.0984. The z-score in experiment [2] was -3.57 (inactive); in experiment [3], 0.0518 (inactive); in experiment [4] it was -0.142 (inactive); in experiment [5], 1.73 (inactive); in [11] it was 0.806 (inactive); in experiment [13], 0.26 (inactive). Further, the z-score in experiment [14] was -1.13 (inactive); in experiment [15], 0.564 (inactive); in [16], -2 (inactive); in [17], 0.492; in experiment [18] it was -1.12 (inactive); in [19] it was -1.42 (inactive). In addition, the z-score in experiment [20] was -0.123.

For the compound `COc1ccc([Si](C)(C)[C@@H]2[C@@H](CC(=O)N3CCC[C@H]3CO)O[C@]3(C(=O)N(Cc4cccc(N5C(=O)COc6ccccc65)c4)c4ccccc43)[C@H]2C)cc1`, the composite z-score in [1] was 0.326; in experiment [6] it was 0.554; in [7] it was -0.0494; in experiment [8], 0.95; in experiment [9] it was 0.938; in [10], 1.12. In experiment [12], this compound displayed a composite z-score of 0.0005. For the same compound, the z-score in experiment [2] was -5.39 (inactive); in experiment [3] it was 0.425 (inactive); in experiment [4], 1.5 (inactive); in experiment [5], -0.361 (inactive); in [11], -0.194 (inactive); in experiment [13], 3.76 (inactive). Further, the z-score in experiment [14] was 1.41 (inactive); in experiment [15] it was -1.47 (inactive); in experiment [16] it was 0.646 (inactive); in [17], 0.324; in experiment [18] it was 2.66 (inactive); in experiment [19] it was 1.74 (inactive). The z-score in experiment [20] was found to be 4.12.

Consider `CC(C)NC(=O)[C@@]1(C)c2ccccc2C(=O)N(Cc2ccc(OC(F)(F)F)cc2)[C@H]1c1ccc(CO)cc1`, for which the composite z-score is -0.766 in [1]; -0.933 in experiment [6]; -0.183 in experiment [7]; -2.23 in experiment [8]; 0.492 in [9]; -0.354 in [10]. The composite z-score in experiment [12] worked out at 0.0004. Further, the z-score in experiment [2] is -1.98 (inactive); in [3], -0.539 (inactive); in [4], -0.411 (inactive); in experiment [5] it was -1.48 (inactive); in [11], -0.362 (inactive); in experiment [13], 2.96 (inactive). Also, the z-score in [14] is 0.857 (inactive); in [15], 1.89 (inactive); in experiment [16] it was 0.254 (inactive); in experiment [17], 0.0795; in experiment [18], 0.415 (inactive); in experiment [19], -0.667 (inactive). Moreover, the z-score in [20] was found to be 1.99.

Turning to `CCOC(=O)C[C@H]1[C@H](OC(=O)c2ccc(C(=O)c3ccccc3)cc2)[C@@H](NC(=O)c2ccc(-c3ccccc3)cc2)c2cc(OCCCO)ccc2N1C(=O)Cc1ccc(OC)cc1`, the composite z-score in [1] is 0.0266; in experiment [6], 0.324; in experiment [7] it was 0.0569; in [8] it was -0.0633; in experiment [9], 0.022; in experiment [10] it was -0.235. Further, the composite z-score in [12] came to 0.344. For the same compound, the z-score is 0.128 (inactive) in experiment [2]; -0.271 (inactive) in experiment [3]; -0.0989 (inactive) in experiment [4]; -0.539 (inactive) in experiment [5]; 0.548 (inactive) in experiment [11]; 11.8 (active) in experiment [13]. In addition, the z-score in [14] was 1.62 (inactive); in experiment [15] it was -0.455 (inactive); in experiment [16], 0.429 (inactive); in experiment [17] it was 0.53; in [18] it was -0.44 (inactive); in [19] it was 0.397 (inactive). In experiment [20], this compound came in with a z-score of 0.501.

As for `CCOC(=O)C[C@H]1[C@H](OC(=O)c2ccc(C(=O)c3ccccc3)cc2)[C@@H](NC(=O)c2ccc3ccccc3n2)c2cc(OCCCO)ccc2N1C(=O)Cc1ccc(OC)cc1`, the composite z-score in experiment [1] is -0.126; in experiment [6] it was 0.982; in experiment [7], -0.0521; in experiment [8], -0.077; in experiment [9], 0.292; in experiment [10] it was -0.381. Also, in [12], the composite z-score was determined as 0.0782. For the same compound, the z-score in experiment [2] was -0.124 (inactive); in experiment [3], 0.458 (inactive); in experiment [4], -0.215 (inactive); in experiment [5], -0.357 (inactive); in experiment [11], -1.61 (inactive); in experiment [13], -0.17 (inactive). Further, the z-score in [14] is 0.313 (inactive); in experiment [15], 1.57 (inactive); in experiment [16], 0.802 (inactive); in [17] it was 0.793; in experiment [18], -1.71 (inactive); in [19], -0.298 (inactive). In [20], this compound registered a z-score of -0.856.

On to `CCOC(=O)C[C@H]1[C@H](OC(=O)Cc2ccc3c(c2)OCO3)[C@@H](NC(=O)c2ccc3ccccc3n2)c2cc(OCCCO)ccc2N1C(=O)c1ccc2ccccc2n1`, for which the composite z-score in experiment [1] was 0.593; in experiment [6], 0.363; in experiment [7], -0.128; in experiment [8], 0.451; in [9], 0.339; in [10] it was 0.301. Also, in experiment [12], the composite z-score came out at 0.103. The z-score in experiment [2] was -1.23 (inactive); in experiment [3] it was -1.4 (inactive); in [4], 6.51 (inactive); in [5], -1.03 (inactive); in experiment [11], 3.01 (inactive); in experiment [13], 15.8 (active). Besides, the z-score in experiment [14] was 2.25 (inactive); in [15], -1.37 (inactive); in [16], -0.0077 (inactive); in experiment [17], 1.3; in experiment [18], 0.11 (inactive); in experiment [19], 0.204 (inactive). In [20], the z-score is -2.65.

(Values after PubChem BioAssay.)
